PubChem BioAssay (NCI)
This is part of a sample that, as a whole, favours compounds with a hit. Of some 83,000 tested, about 20% had one in any assay.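 Compound tested at a single concentration for 48 hours in 96-well plates; a percent growth value below 10 was scored as active.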 Calls of active or inactive are those of the source.

Assays:
Assay in all cases: NCI-60 one-dose screen, 48 h (100 = growth as untreated, 0 = no growth, -100 = all killed)
Settings in all cases: 10 µM unless noted
[1] = tested on: DU-145 prostate
[2] = tested on: K-562 leukemia
[3] = tested on: MALME-3M melanoma
[4] = tested on: MDA-MB-231 breast
[5] = tested on: RXF 393 renal
[6] = tested on: SF-268 CNS
[7] = tested on: SF-295 CNS
[8] = tested on: SF-539 CNS
[9] = tested on: UACC-257 melanoma
[10] = tested on: M14 melanoma
[11] = tested on: HCT-15 colon
[12] = tested on: HT29 colon
[13] = tested on: SNB-75 CNS
[14] = tested on: SNB-19 CNS
[15] = tested on: U251 CNS
[16] = tested on: PC-3 prostate
[17] = tested on: SK-MEL-5 melanoma
[18] = tested on: UACC-62 melanoma
[19] = tested on: LOX IMVI melanoma
[20] = tested on: SK-MEL-28 melanoma

Measured: growth

Cc1ccc(-c2nc(N3CCCNCC3)c3oc(-c4ccc(C)cc4)nc3n2)cc1
inactive: [1] 42% | [3] 106% | [5] 80.6% | [6] 90.2% | [7] 108% | [8] 73.8% | [9] 101% | [13] 97.7% | [14] 58.2% | [17] 88.1% | [18] 92% | [20] 89.8%
active: [2] -76% | [4] -78.8% | [10] -94.7% | [11] -72.9% | [12] -87.1% | [15] -92.4% | [16] -89.5% | [19] -79.3%

CN1CCN(C(=O)c2ccc(NC(=O)c3cc4c(nn3)NCCN4Cc3cc(Cl)ccc3Cl)cc2)CC1
active: [2] 6.45%
inactive: [1] 88.2% | [3] 73.8% | [4] 82.2% | [5] 64.2% | [6] 58.9% | [7] 67.6% | [8] 52.3% | [9] 101% | [10] 72.6% | [11] 68% | [12] 63.2% | [13] 79.4% | [14] 92.2% | [15] 65.6% | [16] 71.1% | [17] 75.2% | [18] 92.5% | [19] 59.4% | [20] 89%

Cc1ccccc1/C=C/C(=O)c1cccc(OCCCOc2cccc(C(=O)/C=C/c3ccccc3C)c2)c1
inactive: [1] 102% [3 µM] | [2] 73.6% [3 µM] | [3] 108% [3 µM] | [4] 94.8% [3 µM] | [5] 98.3% [3 µM] | [6] 99.4% [3 µM] | [7] 90.6% [3 µM] | [8] 103% [3 µM] | [9] 103% [3 µM] | [10] 103% [3 µM] | [11] 87.2% [3 µM] | [12] 79.6% [3 µM] | [13] 86.1% [3 µM] | [14] 97.1% [3 µM] | [15] 76.1% [3 µM] | [16] 88.8% [3 µM] | [17] 99.5% [3 µM] | [18] 80.2% [3 µM] | [19] 67.5% [3 µM] | [20] 112% [3 µM]

O=C(CSc1nc2ccc([N+](=O)[O-])cc2[nH]1)Nc1ccc([N+](=O)[O-])cc1
active: [3] 1.83% | [9] 9.35% | [17] -12.7% | [18] 2.77%
inactive: [1] 31.6% | [2] 14.3% | [4] 33.3% | [5] 29% | [6] 27% | [7] 21.2% | [8] 41.5% | [10] 24.5% | [11] 22.9% | [12] 13.1% | [13] 29.7% | [14] 12.4% | [15] 13.7% | [16] 12.7% | [19] 23.5% | [20] 30.7%

C#CCNC(=O)[C@H](CC)[C@H]1CC[C@H](C)[C@H]([C@@H](C)[C@H](O)[C@H](C)C(=O)[C@H](CC)C2O[C@]3(C=CC(=O)[C@]4(CC[C@@](C)([C@H]5CC[C@](O)(CC)[C@H](C)O5)O4)O3)[C@H](C)C[C@@H]2C)O1 (stereo not given in full)
active: [2] 8.66% | [4] -0.208% | [8] 6.76% | [10] -11.9% | [13] -19.5% | [17] 7.94%
inactive: [1] 22.6% | [3] 48.8% | [5] 14% | [6] 45.9% | [7] 43.9% | [9] 68.1% | [11] 28.8% | [12] 29.3% | [14] 42.1% | [15] 52.2% | [16] 21% | [18] 41.3% | [19] 32.3% | [20] 58.6%

O=C(/C=C/c1cccc(Cl)c1)c1ccc(Nc2nc(Nc3ccc(F)cc3)nc(Nc3ccc(Cl)cc3)n2)cc1
inactive: [1] 162% | [2] 79.7% | [3] 108% | [4] 110% | [6] 163% | [7] 61.9% | [8] 142% | [9] 100% | [10] 94.9% | [11] 101% | [12] 108% | [13] 95.7% | [14] 118% | [15] 112% | [16] 98.8% | [17] 90.7% | [18] 108% | [19] 104% | [20] 112%
active: [5] -9.73%

C#Cc1c2c(c(OC)c3c1OCO3)[C@H]([C@H]1OC(=O)c3c1ccc(OC)c3OC)N(C)CC2
inactive: [1] 95.1% | [2] 31.2% | [3] 69.9% | [4] 87.5% | [5] 92.3% | [6] 90.4% | [7] 77.7% | [8] 96.3% | [9] 82.8% | [10] 71.4% | [11] 60.7% | [12] 60.7% | [13] 85.8% | [14] 92.7% | [15] 87.9% | [16] 76.5% | [17] 93.4% | [18] 75.6% | [19] 79.7% | [20] 95.1%

O=C(c1nn(-c2ccccc2)c2c1CC(NCc1ccc(F)cc1)CC2)N1CCCCC1 (stereo not given)
inactive: [1] 108% | [2] 91% | [3] 102% | [4] 110% | [5] 107% | [6] 93% | [7] 102% | [8] 106% | [9] 101% | [10] 95.3% | [11] 99.5% | [12] 101% | [13] 84.5% | [14] 101% | [15] 95.7% | [16] 93.5% | [17] 96% | [18] 110% | [19] 99.1% | [20] 117%
